Test results taken from ChEMBL document CHEMBL4513216, “Probing the Open Global Health Chemical Diversity Library for Multistage-Active Starting Points for Next-Generation Antimalarials” (ACS Infect Dis, 2020).
Hit rate of the full screen: of about 68,000 compounds, about 2,700 (4%) showed an effect of 50% or more. The entries come from a sample that favours strong results as a whole.

The compounds below were run on Plasmodium berghei (assay: Screen against P. berghei liver stage (PbLuc), transformed with Luciferase, at 2uM). Settings: tested at 2 uM.
Assay type: functional, HepG2

Structure (SMILES) | INHIBITION [%]
O=C(N[C@@H]1CN(Cc2ccco2)[C@@H]2CCCO[C@@H]21)c1cscn1 | -2.81
Cc1cccc(-c2nc(C)nn2CC(=O)NC(C)C)c1 | -15.28
Cn1ncnc1CNC1CCc2cc(Cl)ccc21 (stereo not given) | 74.44
O=S1(=O)CCCN1Cc1coc(-c2ccc(C(F)(F)F)cc2)n1 | 1.8
Cc1cnc(C)c(N2CCN(CC3CCCO3)CC2)n1 (stereo not given) | -18.84
Cc1cc(C(=O)N2CCN(c3ccncc3Cl)CC2)n(C)n1 | 64.35
c1ccc2sc(CN3CCOC(Cn4cncn4)C3)nc2c1 (stereo not given) | 5.72
CN(Cc1ncc(-c2ccccc2)o1)C1CCCN(c2cccnn2)C1 (stereo not given) | -4.81
CCC(O)CN1CCN(C(=O)c2cccc3c2OCC(=O)N3)CC1 (stereo not given) | -29.24
c1ccc(C[C@H]2CN(C3CCOCC3)CC[C@H]2OCC2CC2)cc1 | -22.32
O=S(=O)(c1c(Cl)nc2sccn12)N1CCCC2(CCNC2)C1 (stereo not given) | 12.83
CC(=O)N1CCOC2(CCN(C(=O)C3CC3)CC2)C1 | -31.76
O=C(Nc1cccnc1)[C@H]1CN(Cc2ccccn2)C[C@H]2OCC[C@@H]12 | -43.55
CN(Cc1nnc(C2CC2)n1C)C1CCN(CCc2ccncc2)C1 (stereo not given) | -0.45
COc1cc(C(=O)NC2COc3ccccc3C2)ccc1OCC(N)=O (stereo not given) | -3.62
CCn1ncc2c1CCCC2NCc1cc(C)ccc1OC (stereo not given) | -14.16
Cc1cccc(C2(CNC(=O)c3ccnc(N(C)C)c3)CCOCC2)c1 | -3.96
Cc1nccn1C1CCCN(C(=O)c2ccc3nnc(C)n3c2)C1 (stereo not given) | 6.12
CCCN1CCN(C(=O)Cn2nc(C(F)(F)F)c(Br)c2C2CC2)CC1 | -3.36
CN(C)C[C@H]1C[C@@H]2CN(C(=O)c3ccno3)C[C@@H]2O1 | -30.38
Cn1c(-c2cc3n(n2)CCCN(CC(=O)O)C3)nc2ccccc21 | -15.71
CCNCc1ccc(OCc2ccc3c(c2)OCCO3)cc1 | 12.94
CC(=O)N[C@@H](C)C(=O)NCc1cccnc1Oc1ccccc1F | -66.28
O=C(Nc1ccc(-c2ccccc2)cc1)N1C[C@@H]2CNC[C@]2(C(=O)O)C1 | 51.42
CC(C)c1noc(CCCC(=O)N2CCN(C)CC2c2ccccc2)n1 (stereo not given) | 14.63
Cc1cc(CNc2ccc3nc(C)sc3c2)no1 | -32.33
O=C(C1CCCC1)N1C[C@@H]2CCN(c3cccnc3)C[C@@H]2C1 | -3.25

Structure (SMILES) | INHIBITION [%]
c1ccc(-c2nccc(N3CCc4c(ncn4C4CC4)C3)n2)cc1 | 24.51
CNC(=O)c1cccc(NC(=O)NC(C)CCc2cccn2C)c1C (stereo not given) | -54.27
O=C([C@@H]1C[C@@H]2CCN(C3CCOCC3)C[C@H]2O1)N1CCCC1 | -26.64
Cc1ccnc(NC(=O)c2ccc(Cl)o2)c1 | 5.48
CSc1ncc(CNC(C)c2cnn(-c3ccc(F)cc3F)c2C)cn1 (stereo not given) | -20.35
CN(C)C(=O)CN1CC[C@H]2CN(S(C)(=O)=O)C[C@@H]2C1=O | 21.06
O=C(NC1CC1)C1CN(Cc2ccc3c(c2)OCCO3)CCN1 (stereo not given) | 54.73
CCc1nc(C)c(-c2nccn2CC2CC(=O)N(CC)C2)[nH]1 (stereo not given) | -5.65
Cc1ccc(C(C)NC(=O)Cc2c(C)nc3c(c2C)c(=O)[nH]n3C)o1 (stereo not given) | -30.5
CC(C)(C)CC(=O)N1C[C@@H]2C[C@@H]1CN2 | 74.88
Cc1ccccc1[C@@H]1CN(CCOCCO)C[C@H]1C(=O)O | 35.46
CC(Cn1ccnc1)NC(=O)NCCN1CCCCCC1=O (stereo not given) | 17.18
Cc1ccccc1OCCC(=O)N1CCCC(n2cncn2)C1 (stereo not given) | 2.08
COc1ccc(C)c2c1N(C(=O)c1cnc3onc(C)c3c1)CCC2 | 47.2
COCCN(Cc1ccoc1)S(=O)(=O)c1ccc(OC)c(Cl)c1 | 1.04
CCC1c2ccsc2CCN1C(=O)NCc1cccnc1OC (stereo not given) | 66.27
CCN1C[C@H]2[C@@H](C1)N(c1ncc(F)cn1)CC[C@H]2OC | 12.29
Cc1cc(C(=O)NC2CCN(CC(N)=O)CC2)nn1C(C)(C)C | 61.06
N#Cc1cccc(N2CC3(CCN(C(=O)c4cccnc4)C3)CC2=O)c1 (stereo not given) | 11.72
Cc1ccnn1CC(=O)N(C)Cc1ccc(-n2cccn2)cc1 | 18.76
Cc1ccc(NC(=O)C2CSCN2C(=O)c2cc[nH]n2)c(C)c1 (stereo not given) | -16.12
Cc1c(Cl)c(C(=O)N2CC(c3cccnc3)C2)nn1C | 7.62
O=C(NCCn1ccnc1)N1CCN(Cc2ccsc2)CC1 | -1.3
CC(C)COC(C)C(=O)N1CCCC1 (stereo not given) | 52.6
CC(=O)c1ccc(-c2cnn(CC(=O)Nc3cc(C)nn3C)c2)nc1 | 36.09
Cc1ccc(NC(=O)C2=CN=S=N2)cc1 | 25.51
N[C@H]1CN(C(=O)c2ccc(Cl)cc2F)C[C@@H]1C1CC1 | 19.54

Structure (SMILES) | INHIBITION [%]
O=C(CCc1ccccc1)NCC1CCN(Cc2ccsc2)CC1 | 13.22
CCc1nccn1C1CCCN(C(=O)c2csc(COC)n2)C1 (stereo not given) | 24.15
CN(CC(=O)N1CCC(N(C)c2ccccc2)CC1)c1cnccn1 | -35.47
CN(C)CCNC(=O)CCn1ncc2c(Cl)cccc21 | 19.92
NC(=O)C1CCCN1c1cc(N2CCc3ccccc3C2)ncn1 (stereo not given) | -4.95
CN1CCN(Cc2cn3c(n2)CN(C(=O)c2cccn2C)CC3)CC1 | -36.65
CCN(CC)CCNC(=O)c1nn(CC)cc1Cl | 54.07
CC(C)COC(C)C(=O)NCCNC(=O)C(C)C (stereo not given) | 31.96
Cc1cc(CS(=O)(=O)NC2CCCCC2)on1 | 35.46
CC1CCN(CC(=O)N(C)CCc2noc(C3CC3)n2)C1=O (stereo not given) | 27.73
CN(Cc1cccnc1)C[C@@H]1OC[C@H]2CN(C(=O)C3CC3)CC[C@H]21 | 20.21
CNC(=O)c1cccnc1N1CCN(Cc2ccccc2)C(CCO)C1 (stereo not given) | -4.52
CS(=O)(=O)N1CCC2(CC1)COC(COc1ccccn1)C2 (stereo not given) | 46.32
O=C(C1CCC2(CCN(c3nncs3)CC2)C1)N1CCCC1 (stereo not given) | 58.08
N#CCCCOc1cccnc1NC(=O)CCC1CCCC1 | -54.22
CN(CCc1ccccn1)Cc1nccn1Cc1ccccc1 | -9.98
O=C(CCc1cn[nH]c1)N1CCC(C2CCN(c3ncccn3)CC2)C1 (stereo not given) | 45.48
Cc1nn(C)c(N(C)C)c1CNCCC(=O)NC1CCCCC1 | 68.24
Cc1cccc(-c2ccc(C(=O)NCC3CCOC3)c(=O)[nH]2)c1 (stereo not given) | 17.39
Cc1nonc1C(=O)N1CCc2c(ncn2CCc2ccccc2)C1 | 17.2
Cc1nn(C)cc1CN1C[C@H]2CC[C@@H](C1)N(Cc1c(C)noc1C)C2=O | 35.46
O=C(c1cnccn1)N1CC[C@H]2[C@H]1CCN2S(=O)(=O)C1CC1 | -17.44
CCNC(=O)[C@@H]1CCCN1[C@@H](C(=O)NC)C1CC1 | 54.01
COc1cccc(-c2noc(C3CCN(Cc4ccccc4F)C3)n2)c1 (stereo not given) | 35.56
CCN(Cc1ccncc1)C1CCCN(Cc2ccc(F)cc2OC)C1 (stereo not given) | 51.42
CC(C)NC(=O)CN(C1CC1)C(C)C1CC1 (stereo not given) | -26.26
O=c1c(NCc2ccco2)c(NCC(O)CN2CCOCC2)c1=O (stereo not given) | 53.33

Structure (SMILES) | INHIBITION [%]
Cn1nc(Cn2ccnc2)c2c1CN(Cc1ccoc1)C2 | 4.26
COCCN1C(=O)CC(N2CCN(c3ccc(F)cc3)CC2)C1=O (stereo not given) | 39.9
CCCNC(=O)C1CCCN(Cc2csc(C(C)(C)C)n2)C1 (stereo not given) | 52.87
Cc1cc(N2CCC(O)(CN(C)C(=O)CCN)C2)c2cnccc2n1 (stereo not given) | -17.65
O=C(NCCC1=CCCCC1)c1ccc(-n2cccc2)nc1 | 46.17
CCNC(=O)C(C)NC(=O)Nc1ccccc1Cl (stereo not given) | 12.43
c1cnc(N2CCC(C3CCN(CCCn4cccn4)C3)CC2)nc1 (stereo not given) | 19.04
CS(=O)(=O)c1ccc(C(=O)N2CCCC(n3cncn3)C2)o1 (stereo not given) | -15.41
COc1ccc(-c2nc(C#N)c(N(C)C)o2)cc1S(=O)(=O)N(C)C | -36.29
O=S(=O)(N1CCC(n2cccc2)CC1)N1CCCC1c1ccco1 (stereo not given) | 50.59
Cc1cc(CN2CCCC(Cn3cncn3)C2)on1 (stereo not given) | 59.54
Cc1nn(C)cc1CN1CCCC(n2c(=O)oc3ccc(Cl)cc32)C1 (stereo not given) | 13.17
c1csc(CN2C[C@@H](n3cccn3)[C@H]3OCCC[C@H]32)c1 | 51.85
CC1=C[C@@H](CC#N)[C@H](C(C)C)C[C@H]1CC(=O)N1CCN(CCO)CC1 | -3.1
Cc1cc(C)cc(CNCCS(=O)(=O)N2CCOCC2)c1 | -6.33
O=C(COc1coc(CN2CCCCC2)cc1=O)Nc1ccccc1Cl | -46.67
CC(c1ccco1)N(C(=O)NCc1ccon1)C1CC1 (stereo not given) | 1.88
COc1cccc(CC(=O)NC(C)c2nc3cccnc3n2C(C)C)c1 (stereo not given) | 74.83
COCCn1ccnc1C1CCCN(C(=O)CSc2nnc(C)o2)C1 (stereo not given) | -7.17
Cc1cccc(CN2C[C@@H]3CC[C@H]2CN(Cc2[nH]cnc2C)C3)n1 | 25.68
CS(=O)(=O)CCCN1CCSCC1c1ccc(Cl)cc1 (stereo not given) | 62.51
Cc1nsc(C(=O)NCCc2ccc(F)cc2)n1 | -0.59
Cc1ccc(-c2nc(CN3CCc4nn(C)c(=O)cc4C3)co2)cc1 | 62.46
CC(C)c1nsc(NC2CCOC3(CCCC3)C2)n1 (stereo not given) | 30.06
